Assay outcomes: PubChem BioAssay, National Center for Advancing Translational Sciences (NCATS)
Sfp PPTase inh – Sfp phosphopantetheinyl transferase inhibition. Q9F4F7. Biochemical Sfp PPTase activity, qHTS. Potency, µM, hits mostly inhibitors. 310,000 tested, 3.5% active. AID 1490;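 also: the enzyme is Sfp with the accession as filed and its product quenches rhodamine fluorescence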
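With Hepes-Na pH 7.6 buffer containing 10 mM MgCl2, Sfp (15 nM) modified BHQ-2-YbbR (12.5 uM) using rhodamine-CoA (5 uM). Two reads 30 minutes apart at 525/598 nm yielded each well's rate.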
Tau fluor counter – counter-screen for tau fibril formation inhibitors; tau K18 P301L Alexa594 fluorescence, heparin fibrillization; Potency, µM (highest dose often 57.7 µM); 280,000 tested, 0.93% active; AID 1463; also: nearly all actives have a fitted effect of over 55% in size
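Human tau K18 P301L (15 uM unlabeled, 0.24 uM Alexa 594-labeled) in 100 mM sodium acetate pH 7 with 20 uM heparin, 6 hr at 37 C. ThT 30 uM added, 1 hr ambient; Alexa 594 FP and total fluorescence read at 555/632 nm.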
Coupling enz – counter-screen for Giardia aldolase inhibitors: coupling enzyme system. coupling enzyme system counterscreen, AmpLite Red fluorescence. activity change, negative = inhibition, % at 58.2 µM, hits read low. 290,000 tested, 0.67% active; in the data active = activity change below about -30%
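Compounds tested against the coupling enzymes alone at 57.5 uM final; readout was AmpLite Red fluorescence (525/598 nm) after 20 min at RT.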
Tau FP inhib – blocks human tau fibril formation measured by polarization; K18 P301L tau heparin fibrillization, Alexa594 FP, 6 h; P10636; 280,000 tested, 0.39% active; AID 1468; Potency, µM (series often up to 57.7 µM), usual class: inhibitors; also: nearly all actives have a fitted effect of over 55% in size
Target sequence (P10636 561-689 P618L limits assumed): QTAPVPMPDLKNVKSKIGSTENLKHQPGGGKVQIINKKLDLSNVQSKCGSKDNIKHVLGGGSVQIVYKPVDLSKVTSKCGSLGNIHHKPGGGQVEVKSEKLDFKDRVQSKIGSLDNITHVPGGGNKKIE
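Human K18 P301L fragment (15 uM unlabeled plus 0.24 uM Alexa 594-labeled) in 100 mM sodium acetate pH 7 with compound, aggregation induced by 20 uM heparin for 6 hr at 37 C. ThT (30 uM) added for 1 hr, then Alexa 594 FP read.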
Tau fibril ThT – tau fibrillization inhibition (ThT binding) | P10636 | recombinant tau K18 P301L (four-repeat tau fragment), heparin-induced fibrillization, ThT fluorescence | Potency, µM (doses to about 57.4 µM), actives largely listed as inhibitors | 270,000 tested, 2.1% active; also: nearly all actives have a fitted effect of over 55% in size
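Tau K18 P301L fragment (15 uM unlabeled plus 0.24 uM Alexa 594-labeled) in 100 mM sodium acetate pH 7 with compound, fibrillization induced by 20 uM heparin for 6 hr at 37 C. Thioflavin T (30 uM) added, fluorescence read after 1 hr (ex 450, em 510 nm).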
Large screens that a line does not name were inactive; [ ] = another dose, or the depositor's remark. An excerpt weighted towards active compounds, which were near 5.2% of everything screened. Unless noted, calls follow the shape of the dose curve; as a rule, active = well fitted curve in the direction sought with a large enough effect; inconclusive = small, poorly fitted or top-dose-only effect, or another doubt; inactive = no such curve, though single readings can be large; an effect the other way counts as inactive or inconclusive.

Cc1ccc(CN(C)C(=O)c2cc(COc3ccc(F)cc3Cl)on2)o1	Sfp PPTase inh 35µM, Tau fibril ThT inconclusive
Cc1cc(C(=O)N/N=C/c2cc(Br)cc([N+](=O)[O-])c2O)c2ccccc2n1	Tau fluor counter inconclusive, Tau FP inhib inconclusive, Tau fibril ThT 7.9µM
CC(C)CN(C(=O)CSc1nnc(-c2ccco2)o1)c1c(N)n(Cc2ccccc2)c(=O)[nH]c1=O	Sfp PPTase inh 79µM
COc1ccccc1NS(=O)(=O)c1cc(NC(=O)c2ccncc2)ccc1N1CCCC1	Sfp PPTase inh 14µM, Tau fluor counter 22µM[quencher], Tau fibril ThT inconclusive
c1ccc(OCCn2c(-c3ccco3)nc3ccccc32)cc1	Sfp PPTase inh 50µM
O=C(N/N=C/c1sc2ccccc2c1O)c1ccccc1	Tau fluor counter inconclusive, Tau fibril ThT inconclusive
O=[N+]([O-])c1ccccc1/C=N/n1c(-c2cccnc2)n[nH]c1=S	Sfp PPTase inh inconclusive, Tau fibril ThT inconclusive
CC(=O)OCC(NC(=O)C(Cc1ccccc1)NC(=O)OC(C)(C)C)C1OC(n2cc(C)c(=O)[nH]c2=O)C(OC(C)=O)C1OC(C)=O (stereo not given)	none (no result: Tau fluor counter, Tau FP inhib, Tau fibril ThT)
Cn1c(=S)[nH]c(=O)c2ncc(=O)[nH]c21	Sfp PPTase inh 71µM
N#CCCn1cc(C=C(C#N)C#N)c(-c2ccc(-c3ccccc3)cc2)n1	Sfp PPTase inh inconclusive
CCCOC(=O)c1c(-c2ccccc2)c(-c2ccccc2)nn(C)c1=O	none (no result: Sfp PPTase inh, Coupling enz)
CC1=NN(c2ccc([N+](=O)[O-])cc2)C(=O)C1[N+](=O)[O-] (stereo not given)	Tau fluor counter inconclusive, Tau fibril ThT 12.6µM
Cc1ccc(-c2nnc(Nc3ccc(Br)cc3)c3ccccc23)cc1S(=O)(=O)NCC1CCCO1 (stereo not given)	Tau fluor counter inconclusive, Tau FP inhib inconclusive (no result: Sfp PPTase inh, Coupling enz)
Cc1cccc(C(=O)NCC(c2ccco2)S(=O)(=O)c2cccs2)c1 (stereo not given)	none (no result: Sfp PPTase inh, Coupling enz)
CC1(C)Cc2c(c(-c3ccccc3)[nH]c(=O)c2C#N)CS1	none
COc1cccc([C@@H]2Oc3ccc(Br)cc3C[C@H]2OC(=O)Nc2ccc(C)c(Br)c2)c1	none
O=c1cc(-c2cccc(-c3ccc(C(F)(F)F)cc3)c2)c2cc3c(cc2o1)OCO3	none
C(=C/c1nccc2c1[nH]c1ccccc12)/c1ccc2c(c1)OCO2	Tau fluor counter 7.08µM[quencher], Tau fibril ThT inconclusive
CCCCN1C(=O)C(O)(c2c(C)[nH]c3ccccc23)c2ccccc21 (stereo not given)	none (no result: Sfp PPTase inh, Coupling enz)
CCOc1cc(C2C(C(=O)OC)=C(C)NC3=C2C(=O)c2ccccc23)c(Br)cc1OC (stereo not given)	Tau fluor counter 16µM[quencher], Tau fibril ThT inconclusive (no result: Sfp PPTase inh, Coupling enz)
COc1ccccc1CCNC(=O)c1ccc(-c2nc(CSc3ccc(C)cc3)c(C)o2)cc1	none (no result: Sfp PPTase inh, Coupling enz)
COc1ccc(CC2=CC(=O)c3ccccc3C2=O)cc1	Sfp PPTase inh 25µM (no result: Tau fluor counter, Tau FP inhib, Tau fibril ThT)
CN(C)CCN(Cc1ccco1)C(=O)c1cc2c(s1)-c1ccccc1OC2	none (no result: Sfp PPTase inh, Coupling enz)
Cn1cc(P(=O)(N2CCOCC2)N2CCOCC2)cc1P(=S)(N1CCOCC1)N1CCOCC1	Sfp PPTase inh 20µM
Cc1[nH]c(=S)c(C#N)c(-c2ccco2)c1C(=O)N(C)C	Sfp PPTase inh 10µM
C[C@H](Cc1nc2c(cnn2-c2ccccc2Cl)c(=O)[nH]1)C(F)(F)F	none (no result: Tau fluor counter, Tau FP inhib, Tau fibril ThT)
c1cn(-c2cc(-c3ccc4c(c3)OCO4)ncn2)cn1	none (no result: Tau fluor counter, Tau FP inhib, Tau fibril ThT)
N#Cc1cc2c(nc1SCc1ccccc1)CCCCC2	none
O=C(O)CSc1cc(C(=O)c2cc(F)ccc2O)cn2c(=O)c3c(-c4ccccc4)csc3nc12	Tau fibril ThT 28µM
Cc1ccc(-c2cc(C3C4C=CCC(C)C4C(=O)N3Cc3ccccc3)ccc2F)cc1 (stereo not given)	none (no result: Tau fluor counter, Tau FP inhib, Tau fibril ThT)
CCCc1cc(=O)[nH]c(Nc2cc(Cl)cc(Cl)c2)n1	Tau fluor counter inconclusive, Tau FP inhib 11µM (no result: Sfp PPTase inh, Coupling enz)
CCCC(=O)Nc1nnc(S(=O)(=O)N(C)c2ccccc2)s1	Tau fluor counter inconclusive, Tau fibril ThT 2.51µM (no result: Sfp PPTase inh, Coupling enz)
Cn1c(NN)nc2ccccc2c1=O	Sfp PPTase inh 18µM, Tau fibril ThT inconclusive
CC(=O)c1ccc(NC(=S)Nc2cccc3cnccc23)cc1	Sfp PPTase inh 2.5µM, Coupling enz -62, Tau fibril ThT inconclusive
Nc1nn(-c2ccccc2)c(N)c1N=Nc1cccc(F)c1	Tau fibril ThT 10µM
Cc1ccccc1N1C(=O)c2cccc3cccc(c23)C1=O	Sfp PPTase inh 50µM (no result: Tau fluor counter, Tau FP inhib, Tau fibril ThT)
COc1ccc2[nH]c(=O)c(CN(Cc3nnnn3Cc3ccc(F)cc3)CC3CCCO3)cc2c1 (stereo not given)	none
Cc1cccc(CNC(=O)c2cc3cc(S(=O)(=O)N4CCCCC4)ccc3n2C)c1	Tau fluor counter inconclusive, Tau fibril ThT inconclusive (no result: Sfp PPTase inh, Coupling enz)
O=c1cccccc1NCc1ccccc1	Sfp PPTase inh 22µM, Coupling enz -39
CCOc1ccc(C(=O)NCC(c2ccc3c(c2)OCO3)N2CCN(c3ccccc3F)CC2)cc1 (stereo not given)	Tau fibril ThT inconclusive (no result: Sfp PPTase inh, Coupling enz)
COCCOC(=O)C1=C(C)NC(C)=C(C(=O)OC/C=C/c2ccccc2)C1c1cccc([N+](=O)[O-])c1 (stereo not given)	none (no result: Tau fluor counter, Tau FP inhib, Tau fibril ThT)
CCCCn1cc(S(=O)(=O)c2ccccc2)c(=O)c2cc(F)c(N3CCC(C)CC3)cc21	none (no result: Sfp PPTase inh, Coupling enz)
O=C1c2cccc3cccc(c23)C(=O)N1c1cccnc1	Sfp PPTase inh inconclusive, Tau fluor counter inconclusive, Tau FP inhib 13µM
Cc1cc(C)n2nc(CNC(=O)c3c(F)cccc3F)nc2n1	none (no result: Sfp PPTase inh, Coupling enz)
CC1=CC(C)(C)Nc2ccc(OC(=O)C(Cc3ccccc3)N3C(=O)c4ccccc4C3=O)cc21 (stereo not given)	Tau fluor counter inconclusive
CCCCC(CC)CN=C(N)NC(N)=NCCCCCCN=C(N)NC(N)=NCC(CC)CCCC (stereo not given)	Sfp PPTase inh 14.1µM
Cc1cccc(OCC(=O)N/N=C/c2ccc(N(C)C)cc2)c1	Tau fibril ThT 3.55µM
CC(=O)Nc1cccc(-c2nnc(SCC(=O)c3cc([N+](=O)[O-])ccc3Cl)o2)c1	Tau fluor counter 20µM[quencher], Tau fibril ThT inconclusive (no result: Sfp PPTase inh, Coupling enz)
C/C=C/c1ccc2oc(-c3ccc(O)cc3)c(C)c2c1	Tau fluor counter 14µM[quencher], Tau FP inhib inconclusive, Tau fibril ThT 18µM
